Results reported in paper PMC4552634, “A New Set of Chemical Starting Points with Plasmodium falciparum Transmission-Blocking Potential for Antimalarial Drug Discovery” (PLoS ONE, 2015).
Screen size: about 13,000 compounds; about 3,200 (25%) showed an effect of 50% or more. The list shows a part of the results.

System: P. falciparum stage V gametocytes
Parameters: BacTiter-Glo ATP luminescence viability of purified stage V gametocytes in 384-well plates, per cent inhibition versus DMSO
Settings: 48 h, 5 µM; inhibitor

Structure (SMILES)	% Inhibition [%]
CC(C)N1CCC(NCc2ccc(-c3ccc(Cl)cc3)cc2)CC1 [TCMDC-141359]	35.52
C=CCn1c(=N)c(C(=O)NCc2ccc(F)cc2)cc2c(=O)n3cccc(C)c3nc21 [TCMDC-125128]	82.89
OC(CNCc1ccccc1OCc1ccccc1)c1cccc(Br)c1 (stereo not shown) [TCMDC-140734]	51.74
CC[C@H]1CN(C/C=C/c2ccc(OC)cc2)CC[C@H]1CCCc1ccnc2ccc(O)cc12 [TCMDC-140258]	-1.76
COc1ccc(CN2CCN(CCOC(c3ccccc3)c3ccccc3)CC2)c(O)c1 [TCMDC-135693]	26.17
CCCN(CC(=O)NCCc1ccccc1)c1ccc(C#N)c2ccccc12 [TCMDC-135545]	-10.84
CN1CCc2ccc(NC(=O)Nc3ccc(-c4ccccc4)cc3)cc2C1 [TCMDC-133725]	-3.896
c1ccc(Oc2ccc(Nc3ccnc(Nc4cccc(CNCCCN5CCOCC5)c4)n3)cc2)cc1 [TCMDC-138615]	95.32
C(=N\Nc1nccc2sc(-c3cccnc3)cc12)/c1cccnc1 [TCMDC-135297]	-1.822
Cc1cc(-c2nc3cncc(-c4cccc(CN5CCCC5Cc5cccnc5)c4)c3n2C)nn1C (stereo not shown) [TCMDC-135046]	-7.326
O=c1cc(N2CCNCC2)c(Cl)nn1Cc1ccc(NS(=O)(=O)c2ccc(Oc3ccccc3)cc2)cc1 [TCMDC-141701]	10.25
Cc1[nH]c(C)c(-c2ccc(Oc3cc(Cl)cc(Cl)c3)cc2)c(=O)c1Cl [TCMDC-137391]	69.19
NC(N)=Nc1nc(-c2cccc(NC(=O)NCc3ccc(OC(F)(F)F)cc3)c2)cs1 [TCMDC-139556]	86.49
Cc1cc(CN2CC[C@H](NC(=O)c3ccc(Cl)c(Cl)c3)C2)ccc1OC1CCN(Cc2ccccc2)CC1 [TCMDC-140282]	-33.37
Cc1nc(-c2cccc(Nc3nccc(NCC(O)c4cccc(C(F)(F)F)c4)n3)c2)cs1 (stereo not shown) [TCMDC-136581]	-55.32
Cc1cccc2nc(-c3ccc(-c4ccc(CNCCCNS(C)(=O)=O)cc4)s3)[nH]c12.O=C(O)C(F)(F)F [TCMDC-133085]	13.51
NCc1ccc(CNCc2cccc(-c3ccc(-c4nc5cc(C(F)(F)F)ccc5[nH]4)cc3)c2)cc1 [TCMDC-132811]	93.89
CCCCN(Cc1cnccc1-c1ccc(Br)cc1)c1ccc(C(O)(C(F)(F)F)C(F)(F)F)cc1 [TCMDC-135242]	23.71
CC(=O)Nc1nc(N)c2c(ccc3c2ccn3CC(C)C)n1 [TCMDC-137971]	0.8169
CCN1CCC(N(Cc2ccc(-c3ccc(C(F)(F)F)cc3)cc2)C(=O)Cn2c(CCc3cccc(F)c3F)cc(=O)c3ccc(OCc4ccccc4)cc32)CC1 [TCMDC-141292]	107.3
Nc1ncc(-c2cc3ccccc3o2)c(N)n1 [TCMDC-137177]	18.48
O=[N+]([O-])c1cc(C(c2ccc(O)c([N+](=O)[O-])c2)C(Cl)(Cl)Cl)ccc1O [TCMDC-124158]	25.13

Structure (SMILES)	% Inhibition [%]
COc1ccccc1NC(=O)Nc1ccc(-c2cccc(-c3nc4ccccc4[nH]3)c2)cc1 [TCMDC-133206]	15.44
COC(=O)c1ccc(CCCNCC(O)c2cccc(C(F)(F)F)c2)cc1 (stereo not shown) [TCMDC-131462]	1.956
CC(C)CCNC(=O)C1Cc2c([nH]c3cc(Cl)ccc23)C2(CCN(CCc3ccccc3)CC2)N1 (stereo not shown) [TCMDC-141294]	25.11
O=C(Nc1cccc(OC2CCN(Cc3ccccc3)CC2)c1)Nc1cccc([N+](=O)[O-])c1 [TCMDC-139544]	-4.381
Nc1nc2cccc3ccc4cccc1c4c32 [TCMDC-142055]	15.08
CC(=O)N[C@H](C(=O)Nc1ccc(-c2ccc(-c3nc4cc(C(F)(F)F)ccc4[nH]3)s2)cc1)C(C)C [TCMDC-136852]	-48.64
Cc1cc2ccccc2n1CC(=O)N1CC(C(=O)N2CCCCC2)Oc2ccccc21 (stereo not shown) [TCMDC-125253]	84.5
CCOc1ccc(NC(=O)c2cn3nc(-c4ccc(OCC)cc4)cc3nc2C2CCNCC2)cc1 [TCMDC-125277]	105.9
c1ccc(CCNc2ncnc3c2[nH]c2ccccc23)cc1 [TCMDC-124578]	-4.873
CC(C)[C@H](NC(=O)c1ccc(O)c(-c2cccc(C(F)(F)F)c2)c1)C(=O)NC1CCCc2ccccc21 (stereo partly drawn) [TCMDC-140819]	-19.12
CN(Cc1ccccc1)C(=O)CCNS(=O)(=O)c1cc(Br)cnc1N [TCMDC-125445]	18.91
CC1=C(C(=O)Nc2ccc(Cl)cc2)C(c2ccncc2)n2nc(C(F)(F)F)nc2N1 (stereo not shown) [TCMDC-124419]	-9.933
O=C(Nc1ccc(N2CCCCC2)c(Cl)c1)c1ccc(Br)o1 [TCMDC-124350]	9.025
CS(=O)(=O)N(CC(O)Cn1c2ccc(Cl)cc2c2cc(Cl)ccc21)c1ccccc1 (stereo not shown) [TCMDC-124039]	35.36
CCOC(=O)CCCc1cc(NC2CCN(C)CC2)nc(Nc2ccc(OC)cc2)n1 [TCMDC-134017]	-45.24
O=C(NCc1cccc(Cl)c1)c1ccc(CNC2CCN(Cc3ccccc3)CC2)cc1 [TCMDC-140785]	24.82
CC(C)CNCc1cccc(-c2ccccc2CNC2CCN(Cc3ccccc3)CC2)c1 [TCMDC-140469]	76.18
O=C(Cc1ccc[n+]([O-])c1)Nc1ccc(-c2cccc(-c3nc4cc(C(F)(F)F)ccc4[nH]3)c2)cc1 [TCMDC-136991]	-49.92
O=C(NCc1ccccc1F)c1ccc(N2CCC(NCc3cccc(-n4cccn4)c3)CC2)cc1 [TCMDC-124670]	2.936
Cc1nc(N/C=C/c2ccc(O)cc2)cc(N2CCCC2)n1 [TCMDC-135162]	20.32
COc1cc2ccccc2c(CNCCCCCCNCc2c(OC)c(OC)cc3ccccc23)c1OC [TCMDC-137795]	103.3
CN1CCCc2ccc(NC(=O)Nc3ccc(-c4ccccc4)cc3)cc2C1 [TCMDC-133730]	-3.95

Structure (SMILES)	% Inhibition [%]
COc1ccc(OC)c(-c2ccc(O)c(CNCC(C)c3ccccc3)c2)c1 (stereo not drawn) [TCMDC-124647]	7.623
Cc1ccc2nc(C)cc(N/N=C/c3ccc([N+](=O)[O-])cc3)c2c1 [TCMDC-142070]	109.1
Cc1ccc(Nc2nc(C)cc(N3CCN(c4ccccc4)CC3)n2)cc1 [TCMDC-125308]	-56.11
COc1ccc(CN(C)CCCc2ccc(NC(=O)c3cccc4c(=O)c5cccc(F)c5[nH]c34)cc2)cc1OC [TCMDC-131964]	81.66
CC1(C)N=C(N)N=C(N)N1c1ccc([N+](=O)[O-])cc1 [TCMDC-124128]	35.22
O=C(/C=C/C=C/c1ccccc1)NC1CCC(CN2CCC(c3c[nH]c4ccccc34)CC2)CC1 (stereo not shown) [TCMDC-139708]	100.6
O=C(NC1CC1)c1ccc(Cn2c(SCc3cccc([N+](=O)[O-])c3)nc3ccccc3c2=O)cc1 [TCMDC-123577]	43.52
O=C(NC1CCC(CN2CCC(c3c[nH]c4ccccc34)CC2)CC1)c1csc(-c2ccc(C(F)(F)F)cc2Cl)n1 (stereo not shown) [TCMDC-140352]	52.36
O=C1COc2ccccc2N1CCN1CCC(NCc2ccc(-c3cccs3)cc2)CC1 [TCMDC-135135]	-33.37
Cc1cc(N)c2cc(NC(=O)c3cccc4ccccc34)ccc2n1 [TCMDC-139378]	63.27
O=C(NCc1ccc(F)cc1)Nc1ccc(-c2cccc(-c3nc4ccc(C(F)(F)F)cc4[nH]3)c2)cc1 [TCMDC-133298]	-50.83
c1ccc(CNCc2cccc(-c3csc(-c4nc5ccccc5[nH]4)c3)c2)cc1 [TCMDC-132715]	-5.062
Cc1cc(C)cc(N2C(N)=NC(N)=NC2(C)C)c1 [TCMDC-137927]	10.77
O=C(/C=C/c1ccc([N+](=O)[O-])cc1)N1CCC(NS(=O)(=O)c2cccc(C(F)(F)F)c2)CC1 [TCMDC-139443]	-15.57
CCc1cc(COc2ccc(CNCCC(C)C)cc2I)c(OCc2ccccc2)c(COc2ccc(CNCCC(C)C)cc2I)c1 [TCMDC-137255]	104.7
Cc1cccc2[nH]c(-c3ccc(-c4cccc(CNCc5cccc(N)c5)c4)cc3)nc12 [TCMDC-132934]	83.13
CCCC(CNC(=O)c1cc2c(Cl)cc(Cl)cc2[nH]1)CNc1cc(=O)c2ccccc2[nH]1 (stereo not shown) [TCMDC-140519]	-10.38
CN(c1cc(NC(=O)c2ccccc2)ccn1)C1CCN(Cc2cccc(F)c2)CC1 [TCMDC-135011]	9.307
CCC(ON1C(N)=NC(N)=NC1(C)C)c1ccc(Cl)cc1 (stereo not shown) [TCMDC-131709]	18.34
CC1CCN(CCNC(=O)c2ccc3c(=O)n(Cc4ccc(Cl)cc4)c(=S)[nH]c3c2)CC1 [TCMDC-125693]	-28.57
